# Reference: PubChem BioAssay (NCI)
# The panel holds about 79,000 compounds, 15% with a hit somewhere; the sample as a whole holds those more often. Unmarked numbers belong to inactive results. Active and inactive are the calls of the source. Rule as the data show it: active = growth inhibition above about 70%; inactive = the rest.
# What was measured:
# [1] = NCI Yeast Anticancer Drug Screen. Data for the rad52 strain (AID 147);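 also: 0% = growth of vehicle-treated control cultures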; settings: S. cerevisiae rad52 mutant growth inhibition, stronger effect = higher value
# In short: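 Here a repair-compromised yeast strain receives each compound; its growth is then quantified and normalised to vehicle-only controls.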
# [2] = NCI Yeast Anticancer Drug Screen. Data for the wt1 strain (AID 149);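 also: 0% = growth of vehicle-treated wt1 cultures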; settings: S. cerevisiae wt1 strain (SPY 50644) growth inhibition, stronger effect = higher value
# In short: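 Readout: yeast growth inhibition, normalised to vehicle controls, in the wt1 strain exposed to test compounds.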
# [3] = NCI Yeast Anticancer Drug Screen. Data for the rad50EPP+ strain (AID 151);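 also: 0% = growth of vehicle-treated control cultures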; settings: S. cerevisiae rad50 mutant strain, stronger effect = higher value
# In short: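 Read-out is yeast growth inhibition relative to vehicle; cells used were the rad50EPP+ strain.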
# [4] = NCI Yeast Anticancer Drug Screen. Data for the mgt1 strain (AID 153); settings: S. cerevisiae mgt1 mutant growth inhibition, stronger effect = higher value
# In short: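 Measured: inhibition of mgt1 yeast growth by compound, normalized to vehicle-treated cultures.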
# [5] = NCI Yeast Anticancer Drug Screen. Data for the rad50 strain (AID 155);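 also: 0% = growth of vehicle-only cultures of the same strain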; settings: S. cerevisiae rad50 strain growth inhibition, stronger effect = higher value
# In short: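 Compounds were tested on a yeast strain with an engineered DNA damage repair alteration; the reported value is growth inhibition normalised to vehicle treatment.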
# [6] = NCI Yeast Anticancer Drug Screen. Data for the mec2-1 strain (AID 157); settings: S. cerevisiae mec2-1 strain, stronger effect = higher value
# In short: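 Using mec2-1 yeast: add compound, measure growth, express inhibition versus vehicle-treated cultures.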
# [7] = NCI Yeast Anticancer Drug Screen. Data for the rad14 strain (AID 159);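 also: 0% = growth of vehicle-treated control cultures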; settings: S. cerevisiae rad14 strain growth inhibition, stronger effect = higher value
# In short: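 Compound-treated yeast with a defined DNA-repair lesion; growth inhibition normalised to vehicle-treated cultures.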
# [8] = NCI Yeast Anticancer Drug Screen. Data for the sgs1 mgt1 strain (AID 161);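 also: 0% = growth of cultures given vehicle only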; settings: S. cerevisiae sgs1 mgt1 strain, stronger effect = higher value
# In short: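 Yeast cells carrying a defined DNA-repair defect were exposed to test compounds. Growth inhibition was measured relative to vehicle-treated controls.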
# [9] = NCI Yeast Anticancer Drug Screen. Data for the CLN2oe strain (AID 163);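 also: 0% = growth of vehicle-only control cultures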; settings: S. cerevisiae CLN2oe strain, stronger effect = higher value
# In short: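 Whole-cell yeast growth assay. A strain engineered for altered cell-cycle control received compound, and inhibition relative to vehicle-treated cultures was recorded.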
# [10] = NCI Yeast Anticancer Drug Screen. Data for the cln2 rad14 strain (AID 165);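 also: 0% = growth equal to vehicle treated cultures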; settings: S. cerevisiae cln2 rad14 strain, stronger effect = higher value
# In short: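 Yeast strain cln2 rad14, bearing defects in cell cycle control and DNA repair, serves as the test system; values reflect growth inhibition compared with vehicle.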
# [11] = NCI Yeast Anticancer Drug Screen. Data for the bub3 strain (AID 167); settings: S. cerevisiae bub3 mutant strain, stronger effect = higher value
# In short: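 Growth of a checkpoint-deficient yeast mutant is measured after compound exposure. Values represent inhibition relative to vehicle.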
# [12] = NCI Yeast Anticancer Drug Screen. Data for the wt2 strain (AID 169);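 also: 0% = growth of vehicle-treated yeast cultures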; settings: S. cerevisiae wt2 strain growth inhibition, stronger effect = higher value
# In short: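 Treated yeast vs. vehicle-treated yeast: growth inhibition determined.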
# [13] = NCI Yeast Anticancer Drug Screen. Data for the mlh1 strain (AID 171);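 also: 0% = growth of vehicle-treated control cultures of the same strain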; settings: S. cerevisiae mlh1 strain growth inhibition, stronger effect = higher value
# In short: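 A yeast strain with a defined genetic lesion serves as the test organism. Cultures receive compound or vehicle, and growth is measured.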
# [14] = NCI Yeast Anticancer Drug Screen. Data for the mlh1 rad18 strain (AID 175); settings: S. cerevisiae mlh1 rad18 strain growth inhibition, stronger effect = higher value
# In short: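 Steps: expose repair-defective yeast to compound; measure growth; express inhibition against vehicle-treated controls.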
# [15] = NCI Yeast Anticancer Drug Screen. Data for the rad18 strain (AID 177); settings: S. cerevisiae rad18 mutant growth inhibition, stronger effect = higher value
# In short: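 Measured value is growth inhibition of a yeast strain bearing a DNA repair alteration, referenced to vehicle-treated cells.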
# [16] = at 5.0 µM (retest, dose inferred, filed as 0.5)
# [17] = at 50.0 µM (retest, dose inferred, filed as 5.0)
structure (smiles),measurement,setting,value
O=S(=O)(NNc1ccccc1)c1ccccc1,growth inhibition,[1]; at 1.2 µM,-1%
same,growth inhibition,[1]; at 3.7 µM,4%
same,growth inhibition,[1]; at 11.0 µM,15%
same,growth inhibition,[1]; at 33.0 µM,62%
same,growth inhibition,[1]; at 100.0 µM,97% (active)
same,growth inhibition,[2]; at 1.2 µM,-1%
same,growth inhibition,[2]; at 3.7 µM,-1%
same,growth inhibition,[2]; at 11.0 µM,4%
same,growth inhibition,[2]; at 33.0 µM,11%
same,growth inhibition,[2]; at 100.0 µM,45%
same,growth inhibition,[3]; at 1.2 µM,-1%
same,growth inhibition,[3]; at 3.7 µM,1%
same,growth inhibition,[3]; at 11.0 µM,14%
same,growth inhibition,[3]; at 33.0 µM,71% (active)
same,growth inhibition,[3]; at 100.0 µM,94% (active)
same,growth inhibition,[4]; at 1.2 µM,-3%
same,growth inhibition,[4]; at 3.7 µM,-1%
same,growth inhibition,[4]; at 11.0 µM,8%
same,growth inhibition,[4]; at 33.0 µM,14%
same,growth inhibition,[4]; at 100.0 µM,82% (active)
same,growth inhibition,[5]; at 1.2 µM,4%
same,growth inhibition,[5]; at 3.7 µM,18%
same,growth inhibition,[5]; [16],-20%
same,growth inhibition,[5]; at 11.0 µM,27%
same,growth inhibition,[5]; at 33.0 µM,60%
same,growth inhibition,[5]; [17],16%
same,growth inhibition,[5]; at 50.0 µM,73.5% (active)
same,growth inhibition,[5]; at 100.0 µM,95% (active)
same,growth inhibition,[6]; at 1.2 µM,-6%
same,growth inhibition,[6]; at 3.7 µM,-5%
same,growth inhibition,[6]; [16],-12%
same,growth inhibition,[6]; at 11.0 µM,-3%
same,growth inhibition,[6]; at 33.0 µM,26%
same,growth inhibition,[6]; [17],15%
same,growth inhibition,[6]; at 50.0 µM,19.1%
same,growth inhibition,[6]; at 100.0 µM,92% (active)
same,growth inhibition,[7]; at 1.2 µM,-2%
same,growth inhibition,[7]; at 3.7 µM,3%
same,growth inhibition,[7]; at 11.0 µM,8%
same,growth inhibition,[7]; at 33.0 µM,18%
same,growth inhibition,[7]; at 100.0 µM,44%
same,growth inhibition,[8]; [16],0%
same,growth inhibition,[8]; [17],9%
same,growth inhibition,[8]; at 50.0 µM,36.6%
same,growth inhibition,[9]; at 1.2 µM,0%
same,growth inhibition,[9]; at 3.7 µM,-1%
same,growth inhibition,[9]; at 11.0 µM,5%
same,growth inhibition,[9]; at 33.0 µM,34%
same,growth inhibition,[9]; at 100.0 µM,85% (active)
same,growth inhibition,[10]; [16],-44%
same,growth inhibition,[10]; [17],-3%
same,growth inhibition,[10]; at 50.0 µM,16.1%
same,growth inhibition,[11]; at 1.2 µM,-4%
same,growth inhibition,[11]; at 3.7 µM,-7%
same,growth inhibition,[11]; [16],-4%
same,growth inhibition,[11]; at 11.0 µM,1%
same,growth inhibition,[11]; at 33.0 µM,45%
same,growth inhibition,[11]; [17],23%
same,growth inhibition,[11]; at 50.0 µM,11.7%
same,growth inhibition,[11]; at 100.0 µM,93% (active)
same,growth inhibition,[12]; at 1.2 µM,-2%
same,growth inhibition,[12]; at 3.7 µM,-1%
same,growth inhibition,[12]; at 11.0 µM,2%
same,growth inhibition,[12]; at 33.0 µM,16%
same,growth inhibition,[12]; at 100.0 µM,67%
same,growth inhibition,[13]; at 1.2 µM,-5%
same,growth inhibition,[13]; at 3.7 µM,-3%
same,growth inhibition,[13]; at 11.0 µM,-2%
same,growth inhibition,[13]; at 33.0 µM,14%
same,growth inhibition,[13]; at 100.0 µM,74% (active)
same,growth inhibition,[14]; [16],-25%
same,growth inhibition,[14]; [17],51%
same,growth inhibition,[14]; at 50.0 µM,54.5%
same,growth inhibition,[15]; at 1.2 µM,-1%
same,growth inhibition,[15]; at 3.7 µM,3%
same,growth inhibition,[15]; at 11.0 µM,22%
same,growth inhibition,[15]; at 33.0 µM,47%
same,growth inhibition,[15]; at 100.0 µM,91% (active)
